# Screening data as filed in PubChem.
# RGS4 inh = Inhibitors of Regulator of G Protein Signaling (RGS) 4: qHTS; Regulator of G-protein signaling 4 (Homo sapiens), P49798; Potency, µM (titrated, usually from 114 µM), for the others: at the highest dose activity change, negative = inhibition, most hits filed as inhibitors; AID 504845, 2011; Transcreener GDP fluorescence polarization, RGS4-accelerated GTP hydrolysis; 390,000 tested, 0.039% active; further: potency means the concentration at half of the fitted maximal effect; on the % scale 0 is the no-effect control and ±100 the full control effect; nearly all actives have a fitted effect of over 75% in size
#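 MLSMR compounds (23 nl, pin-transferred) preincubated 10 min at room temperature with a 500nM (2x) first reagent, then RGS4 at 900nM (2x) plus Transcreener GDP mix added; fluorescence polarization (620/688 nm) read before and after 90 min at 30 °C.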
# ASM inhibitor = Inhibitors of Secretory Acid Sphingomyelinase (S-ASM): qHTS. AID 504937, 2011. placental ASM, HMU-PC fluorogenic substrate, 60 min. Sphingomyelin phosphodiesterase (Homo sapiens), P17405. 340,000 tested, 0.006% active. Potency, µM (highest dose often 57.5 µM), for inactives: at the top dose activity change, negative = inhibition, usual class: inhibitors; further: potency means the concentration at half of the fitted maximal effect
# Target sequence (P17405 47-631 limits assumed): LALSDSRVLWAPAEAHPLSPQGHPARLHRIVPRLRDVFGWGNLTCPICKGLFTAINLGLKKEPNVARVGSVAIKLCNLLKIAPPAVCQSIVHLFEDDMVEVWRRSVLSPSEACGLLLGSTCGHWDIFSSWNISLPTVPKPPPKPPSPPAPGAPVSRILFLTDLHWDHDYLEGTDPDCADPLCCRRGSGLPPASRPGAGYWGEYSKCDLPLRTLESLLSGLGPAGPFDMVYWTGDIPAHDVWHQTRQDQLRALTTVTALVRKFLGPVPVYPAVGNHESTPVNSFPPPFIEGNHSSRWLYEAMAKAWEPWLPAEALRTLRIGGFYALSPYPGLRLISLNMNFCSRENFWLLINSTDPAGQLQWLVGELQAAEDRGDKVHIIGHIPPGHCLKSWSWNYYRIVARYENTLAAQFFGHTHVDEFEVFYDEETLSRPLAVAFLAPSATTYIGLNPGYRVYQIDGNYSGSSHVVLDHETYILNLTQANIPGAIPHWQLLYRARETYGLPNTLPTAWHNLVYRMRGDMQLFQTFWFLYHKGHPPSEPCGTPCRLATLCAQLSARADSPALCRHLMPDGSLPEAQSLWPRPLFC
#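 HMU-PC0 cleavage (9 uM final) by human placental ASM, 60 min at 37 °C following 10 min compound exposure at RT; stopped at pH 10, fluorescence Ex 386/Em 447 nm.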
# ClpP mod = qHTS Assay for Activators of ClpP; Potency, µM (series often up to 57.5 µM), for inactives: at the highest dose activity change, negative = active; ATP-dependent Clp protease proteolytic subunit (Bacillus subtilis (strain 168)), P80244; AID 651965, 2013; purified B. subtilis ClpP, FRET peptide cleavage, 20 min; 340,000 tested, 1.9% active; active means well fitted falling curve with a large enough effect; inconclusive means small, poorly fitted or top-dose-only effect; inactive means no such curve, though single readings can be large or run the other way; further: potency means the concentration at half of the fitted maximal effect; the source files actives as falling curves though it sought activators and does not explain the sign; nearly all actives have a fitted effect of over 65% in size
# Target sequence (P80244 whole entry, looked up): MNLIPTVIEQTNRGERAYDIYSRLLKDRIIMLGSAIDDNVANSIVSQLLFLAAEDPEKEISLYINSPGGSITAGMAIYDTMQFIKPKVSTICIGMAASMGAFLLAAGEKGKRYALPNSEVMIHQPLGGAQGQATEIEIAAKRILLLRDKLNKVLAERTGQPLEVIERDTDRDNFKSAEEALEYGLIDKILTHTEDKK
#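 Purified B. subtilis ClpP, 10 microg/mL final in Tris/HCl pH8 with KCl, BSA, glycerol and Tween-20, cleaved an Abz/nitrotyrosine-quenched decapeptide. Fluorescence (ex 320, em 430) was read at 0 and 20 min at room temperature. Delta was normalized to 5.8 microM ADEP and DMSO/no-enzyme controls.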
# LDHA block = qHTS assay for inhibitors of human lactate dehydrogenase; AID 1347041, 2019; L-lactate dehydrogenase A chain (Homo sapiens), P00338; activity change, % (values are at about 110 or 230 µM); 480,000 tested, 0.15% active; purified LDHA, NADH/diaphorase-resazurin fluorescence; hits give low values; in the data active means activity change below about -30%; inconclusive means mostly about -25% to -30%;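 further: plate controls were DMSO wells for no effect and wells without enzyme for full effect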
#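 LDH5 2 nM; NADH 0.06 mM, pyruvate 0.2 mM; 200 mM Tris pH 7.4, EDTA, Tween-20; 5 min RT. Detection: diaphorase 0.133 mg/mL + resazurin 37 µM, fluorescence ex540/em590 at 0 and 20 min; normalized to enzyme-free and DMSO wells.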
# Mito fusion yeast = qHTS Assay for Small Molecule Inhibitors of Mitochondrial Division or Activators of Mitochondrial Fusion; S. cerevisiae fusion-defective mutant growth rescue, CellTiterGlo 48 h; Potency, µM (series often up to 46.1 µM), for inactives: at the top dose growth rescue (activation), actives largely listed as activators; 320,000 tested, 0.23% active; AID 485298, 2010; further: potency means the concentration at half of the fitted maximal effect; % of control where 0% means no effect; nearly all actives have a fitted effect of over 45% in size
#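 Temperature-sensitive fusion-defective S. cerevisiae (e.g. fzo1-1, mgm1-5) were grown with compound in YPEG medium (3% ethanol, 3% glycerol) for 48 hours at 37C. Growth rescue was measured as viability by CellTiterGlo luminescence after 10 minutes at ambient.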
# mIDH1 inhibitor = qHTS for Inhibitors of mutant isocitrate dehydrogenase 1 (IDH1): qHTS; Isocitrate dehydrogenase [NADP] cytoplasmic (Homo sapiens), O75874; IDH1-R132H enzyme, NADPH consumption, diaphorase/resazurin fluorescence; Potency, µM (doses to about 76.6 µM), for inactives: top-dose activity change, negative = inhibition, most hits filed as inhibitors; 390,000 tested, 0.093% active; AID 602179, 2012; further: potency means the concentration at half of the fitted maximal effect; on the % scale 0 is the no-effect control and ±100 the full control effect; nearly all actives have a fitted effect of over 65% in size
#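 IDH1-R132H (0.5 ug/mL) preincubated 30 min with compound, then NADPH (0.016 mM) and alpha-KG (2 mM) added; 80 min at RT, pH 7.5. Remaining NADPH coupled via diaphorase/resazurin to fluorescence (540/590 nm); concentration-response curves normalized to no-enzyme control.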
# Numbers without * were called inactive; i = inactive; ? = inconclusive; . = no result shown; ! = not confirmed by another sample; [ ] = another dose, or the depositor's remark. The full list was thinned out, with hits kept by preference. Unless noted, the call rests on the fitted dose curve; in most records, active means well fitted curve in the direction sought with a large enough effect; inconclusive means small, poorly fitted or top-dose-only effect, or another doubt; inactive means no such curve, though single readings can be large; an effect the other way counts as inactive or inconclusive.
SMILES,RGS4 inh,ASM inhibitor,ClpP mod,LDHA block,Mito fusion yeast,mIDH1 inhibitor
O=C1Nc2ccc(I)cc2/C1=C/c1cc(Br)c(O)c(Br)c1,9.5µM*,.,.,.,0.46µM*,.
Cc1ncc(-c2ccc(S(=O)(=O)Nc3ccc(F)cc3)cc2)o1,.,.,.,-4,.,.
O=C(Cn1cnnn1)Nc1ccccc1Cc1ccccc1,12%[11.4 µM],-1%,28µM*,-6,1%,2%
CCOC(=O)c1sc2nc(N3CCOCC3)c3c(c2c1N)CCCC3,13%,279%,32µM*,-9,0%,-1%
COc1ccc(C)cc1S(=O)(=O)N1CCN(c2cc(N3CCCCC3)nc(C)n2)CC1,.,.,.,6,.,.
Cc1ccc(CNc2ccc3c(c2)ncn3C(C)(C)C)cc1,13%[11.4 µM],-1%,3%,5,?,1%
O=C(Nc1ccc2nc(SCC(=O)N3CCCc4ccccc43)sc2c1)c1ccccc1,-20%,.,14µM*,-10,.,0%
CN(CCOC(=O)c1cc(Cl)ccc1Cl)C(C)(C)C,.,.,.,3,.,.
O=C(CSc1ncccc1-c1nc2ccccc2[nH]1)NCc1ccco1,-32%,117%,14µM*,4,1%,11%
CC(C)Oc1ccc(C(=O)N/N=C/c2ccc(-c3ccc(S(=O)(=O)Nc4ncccn4)cc3)o2)cc1,-7%,275%,14µM*,-9,-1%,-2%
CN(C)c1ccc(-c2nnc(-c3cccs3)o2)cc1,-22%,453%,4%,-3,15%,0%
CC(O)c1ccccc1[N+](=O)[O-] (stereo not given),.,.,.,10,.,.
Cc1cc2nc(-c3cccnc3SCC(=O)NC3CC3)[nH]c2cc1C,.,.,.,.,0%,.
O=C(NCC(c1ccco1)N1CCc2ccccc2C1)c1ccc(Br)cc1 (stereo not given),-20%,-1%,25µM*,-3,14%,11%
COc1cccc(-c2nc(CC(=O)O)cs2)c1OC,-2%[56.9 µM],6%,13µM*,-4,-3%,2%
CCc1ccc(C(=O)N2CCN(CCc3ccccc3)CC2)cc1,.,.,.,6,.,.
Cc1ccc(S(=O)(=O)NCc2ccccc2)cc1C(=O)N(C)Cc1ccc(F)cc1,21%,-1%,1%,-3,6%,2%
CC1=C(C(=O)Nc2ccccc2)C(c2cc(Br)ccc2F)n2ncc(C(=O)Nc3ccccc3)c2N1 (stereo not given),-13%,.,4%,-4,.,-3%
COC(=O)C1=CN(c2cc(C)cc(C)c2)C=C(C(=O)OC)C1c1cccc(F)c1,-4%,i,4%,-2,2%,-10%
CN1CCC(N(C)CC(=O)Nc2ccc3c(c2)OC(F)(F)O3)CC1,2%,0%,.,-34*,-6%,-1%
Cc1nc(C23CC4CC(CC(C4)C2)C3)co1,.,.,.,-2,.,.
NS(=O)(=O)c1ccc(N/N=C/c2cn(-c3ccccc3)nc2-c2cccs2)cc1,-29%,101%,16µM*,1,11%,2%
CC(=O)Nc1ccc(SCC(=O)c2cc(C)n(-c3ccccc3)c2C)cc1,10%,.,?,-6,?,-5%
CCCOc1nc2ccccc2nc1N1CCC(C(=O)Nc2cccc(F)c2)CC1,.,.,.,-3,.,.
COc1ccc(-c2cc3ccc(OS(C)(=O)=O)cc3oc2=O)cc1,.,.,.,4,.,.
SMILES,RGS4 inh,ASM inhibitor,ClpP mod,LDHA block,Mito fusion yeast,mIDH1 inhibitor
N#Cc1nc(-c2ccco2)oc1N1CCN(c2cccc(Cl)c2)CC1,-4%,-14%,32µM*,0,19%,-2%
CN1C(=O)/C(=C2/C=Cc3ccccc3N2CCCS(=O)(=O)O)SC1=S,-6%,-1%,22µM*,6,-3%,5%
Cc1ccccc1NC(=O)C(=O)NCCc1csc2nc(-c3ccccc3F)nn12,.,.,.,-6,.,.
COc1cc(/C=C2\Oc3cc(OC(=O)C(C)(C)C)ccc3C2=O)cc(OC)c1OC,.,.,.,3,.,.
CCC(Sc1ncccc1C(=O)Oc1cccc([N+](=O)[O-])c1)C(=O)Nc1ccccc1OC (stereo not given),-10%,-1%,35µM*,-2,17%,-1%
Cc1ccc(CNC(=O)C2CCN(S(=O)(=O)/C=C/c3ccccc3)CC2)cc1,.,.,.,-3,.,.
Cc1ccc(-n2sc3ccccc3c2=O)cc1,-137%,2%,1%,-35*,-22%,5%
CCCCN(CC)CCCNC(=O)c1cn(CC(C)C)c(=O)c2c1c1ccccc1n2C,-12%,13%,20µM*!,-6,-2%,-15%
O=S(=O)(c1ccccc1)c1nnn2c1nc(NCc1cccs1)c1sccc12,?,.,-18%,0,.,-4%
Cc1nc2ccc(S(=O)(=O)Nc3cccc(-c4nc5cccnc5s4)c3)cc2s1,12%,-16%,-15%,-1,16µM*,5%
COc1ccc(C(=O)NC2CCCCCC2)cc1S(=O)(=O)N1CCOCC1,-16%,3%,25µM*,8,0%,9%
O=C(N/N=C/c1ccc([N+](=O)[O-])s1)c1ccccc1,-14%,-1%,.,-63*,4%,1%
Cc1cc(C)c(C(N)=O)c(NCCc2ccccc2)n1,11%,8%,35µM*,-12,-4%,-2%
COC(=O)c1c(-c2ccccc2)no[n+]1[O-],.,.,.,0,.,.
Cc1cc(C(=O)O)ccc1-c1ccc(C=O)o1,.,.,.,-7,.,.
CN(C)S(=O)(=O)N(CC(=O)Nc1ccc(F)cc1F)c1ccccc1,.,.,.,1,.,.
COc1cc(CN2CCNC(=O)C2CC(=O)N2CCCN(C(C)=O)CC2)cc(OC)c1 (stereo not given),4%,6%,16µM*,1,-4%,2%
Cc1nc2cc(NC(=O)N3CCN(c4ccccn4)CC3)ccc2o1,15%,5%,25µM*,6,-4%,7%
CCn1c(COc2ccc(Cl)cc2)nnc1SC1CCc2ccccc2C1=O (stereo not given),?,-8%,1%,20,18µM*,10%
CCCC1CCc2c(sc(NC(C)=O)c2C#N)C1 (stereo not given),.,.,.,-18,.,.
CCOc1cc2[nH]c(=O)n(CCCN3CCCC3=O)c(=O)c2cc1OCC,-38%,4%,11µM*,1,-1%,3%
CC(=O)Nc1ccc(NC(=O)COc2ccc3ccc(=O)oc3c2)cc1,.,.,.,7,.,.
COc1cc(Cl)cc(C(c2c(C(=O)O)[nH]c3ccccc23)c2c(C(=O)O)[nH]c3ccccc23)c1O,-29%,-2%,-2%,3,-4%,-4%
Cc1cc(C)c2cc(CN(CCO)Cc3nnnn3Cc3ccc(F)cc3)c(=O)[nH]c2c1,4%,-2%,20µM*,-3,-2%,2%
